Compound activity from PubChem BioAssay.
Sampled rows, rich in hits. Any-hit rate of the full collection: about 0.43%.
CXXC DNA block: MLL CXXC-DNA interaction inhibition | Q03164 | 0.037% of 290,000 active | Potency, µM (highest dose often 115 µM), hits mostly inhibitors | MLL-CXXC / FITC-HOXA9 DNA fluorescence polarization; active = well fitted inhibition curve with a large enough effect in the polarisation, with a control signal flat, not every such curve was filed as active; inconclusive = small, poorly fitted or top-dose-only effect, or effect the other way, or a change in a side signal; inactive = no such curve, though single readings can be large or run the other way; the % refers to the polarisation
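Steps: dispense CXXC domain solution (7 uM) → pin compounds or unlabeled HOX-A9 DNA control → 5 min ambient → add FLSN-HOX-A9 solution (50 nM) → spin → 30 min ambient → fluorescence polarization. Tris pH 7.5/NaCl/DTT/BSA buffer.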
Menin-MLL TR inh: displaces Texas Red mutant MLL peptide from human menin | Menin + Texas Red MLL mutant peptide, fluorescence polarization | Potency, µM (series often up to 61.6 µM), hits mostly inhibitors | O00255 | 0.23% of 270,000 active; active = well fitted inhibition curve with a large enough effect in the polarisation, with a control signal flat, not every such curve was filed as active; inconclusive = small, poorly fitted or top-dose-only effect, or effect the other way, or a change in a side signal; inactive = no such curve, though single readings can be large or run the other way; the % refers to the polarisation
Tb PFK inh-1: blocks T. brucei phosphofructokinase | 0.17% of 330,000 active | T. brucei PFK, ADP-Glo luminescence | O15648 | Potency, µM (highest dose often 57.5 µM), usual class: inhibitors; note: nearly all actives have a fitted effect of over 60% in size
Target sequence (O15648 whole entry, looked up): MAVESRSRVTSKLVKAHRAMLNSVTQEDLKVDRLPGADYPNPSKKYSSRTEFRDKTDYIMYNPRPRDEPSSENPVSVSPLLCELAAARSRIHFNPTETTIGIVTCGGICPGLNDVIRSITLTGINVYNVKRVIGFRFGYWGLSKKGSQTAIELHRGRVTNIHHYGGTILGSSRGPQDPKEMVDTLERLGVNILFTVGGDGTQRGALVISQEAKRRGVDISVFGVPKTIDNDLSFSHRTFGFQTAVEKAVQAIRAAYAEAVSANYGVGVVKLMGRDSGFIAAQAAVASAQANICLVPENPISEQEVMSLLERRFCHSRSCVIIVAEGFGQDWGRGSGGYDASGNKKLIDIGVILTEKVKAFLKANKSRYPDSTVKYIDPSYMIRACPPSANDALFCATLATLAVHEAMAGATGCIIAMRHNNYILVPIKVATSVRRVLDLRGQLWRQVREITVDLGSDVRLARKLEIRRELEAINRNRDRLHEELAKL
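In TEA buffer at pH 8.0 with 5 mM MgCl2, enzyme (1.25 nM) converted F6P (0.5 mM) and ATP (0.1 mM) for 45 min at room temperature. ADP product was read by luciferase luminescence.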
Menin MLL FP FL: displaces fluorescein MLL peptide from human menin. Fluorescence polarization, fluorescein-MLL peptide displacement from menin. FP activity change, % at 61.4 µM. 290,000 tested, under 10 active. AID 1766; active = well fitted curve in the direction sought with a large enough effect in the polarisation, not every such curve was filed as active; inconclusive = small, poorly fitted or top-dose-only effect, or effect the other way, or a change in a side signal; inactive = no such curve, though single readings can be large or run the other way; the % refers to the polarisation
GoLoco inh red: RGS12 GoLoco-Gai1 interaction inhibition | Gai1:RGS12 GoLoco peptide FP, rhodamine, 10 min | 0.44% of 230,000 active | P63096 | Potency, µM (doses to about 61.6 µM), usual class: inhibitors; active = well fitted inhibition curve with a large enough effect, not every such curve was filed as active; inactive = no such curve, though single readings can be large or run the other way; note: nearly all actives have a fitted effect of over 30% in size
TbPFK ATP: orthogonal confirmation of T. brucei phosphofructokinase inhibitors; shares compounds with Tb PFK inh-1; Tb PFK enzyme, ATP depletion, Kinase-Glo Plus luminescence; Potency, µM (doses to about 57.5 µM); 47% of 1,100 active; calls by dose curve; note: nearly all actives have a fitted effect of over 60% in size
Tb PFK inh-2: validation of T. brucei phosphofructokinase inhibitors | purified T. brucei PFK, ADP-Glo luminescence, 45 min | shares compounds with Tb PFK inh-1 | 41% of 1,100 active | Potency, µM (top dose mostly 57.5 µM), hits mostly inhibitors; note: nearly all actives have a fitted effect of over 60% in size
A number is an active result; – = inactive; ? = inconclusive; · = not tested or not shown; [ ] = dose if it differs, or a comment. Unless noted, calls come from the whole dose curve; as a rule, active = well fitted inhibition curve with a large enough effect; inconclusive = small, poorly fitted or top-dose-only effect, or effect the other way; inactive = flat fitted curve, though single readings scatter.

SMILES | CXXC DNA block | Menin-MLL TR inh | Tb PFK inh-1 | Menin MLL FP FL | GoLoco inh red | TbPFK ATP | Tb PFK inh-2
O=C(O)c1ccc(N=Nc2c(O)[nH]c3cc(Cl)ccc23)cc1 | – | · | ? | ? | – | – | ?
COc1ccccc1/C=C(/NC(=O)c1ccccc1)C(=O)NCCN1CCOCC1 | – | · | – | · | · | · | ·
NCCCCCc1nnc(SCc2ccc(Cl)c(Cl)c2)o1 | – | ? | 24µM | – | – | 13µM | 30µM
CC(=O)NS(=O)(=O)c1ccc(NC(=O)CSc2ccc(Cl)cc2)cc1 | – | – | 30µM | – | – | 13µM | 30µM
CCN(Cc1nc2ccccc2c(=O)[nH]1)C(=O)c1cccc(OCc2c(C)noc2C)c1 | · | · | – | · | · | · | ·
COc1ccc(CNc2nc(Cl)c(C#N)s2)cc1 | – | – | 12µM | – | · | 7.57µM | 13.5µM
COc1ccc2[nH]cc(CCNc3ncncc3-c3ccccc3C)c2c1 | · | – | · | – | – | · | ·
N=c1ccn(Cc2cccc(Cl)c2)cc1 | – | – | 7.6µM | – | – | ? | 19µM
Cc1cccc(N2CCN(C(=S)c3ccc([N+](=O)[O-])cc3)CC2)c1 | – | – | ? | – | – | 23.9µM | ?
C=CCn1c(=O)[nH]c2cc(C(=O)N3CCN(c4cccc(Cl)c4)CC3)ccc2c1=O | – | – | ? | – | – | · | ·
Cc1cc2c(N)cccc2nn1 | – | · | 7.57µM | · | 8.91µM | – | –
NN1C(=O)/C(=C2/Sc3ccccc3N2CCCS(=O)(=O)O)SC1=S | ? | – | 30µM | ? | · | 19µM | ?
Fc1ccc(CCNCc2ccc(Cl)c(Cl)c2)cc1 | – | – | ? | – | – | 15.1µM | 26.9µM
O=[N+]([O-])c1cccc(Cl)c1 | · | · | · | · | – | · | ·
O=c1[nH]sc2cc(F)ccc12 | – | – | ? | – | – | 19µM | 27µM
CCOc1ccc(OCC)c(NC(=O)C2CCN(S(=O)(=O)c3ccc4c(c3)CC(C)N4C(C)=O)CC2)c1 (configuration not stated) | – | · | – | · | · | · | ·
O=C(N/N=C\c1ccc[nH]1)C1COc2ccccc2O1 (configuration not stated) | – | · | 24µM | – | – | 9.5µM | 19µM
COc1cc(CNc2ccccc2Oc2cc(=O)n(C)c(=O)n2C)cc(OC)c1OC | – | – | – | – | – | · | ·
O=C(OCc1ccc(Cl)cc1)c1cnccn1 | – | · | – | – | – | · | ·
O=C(CNC(=O)c1nc[nH]c1C(=O)NCc1ccccc1)OCc1ccccc1 | – | – | – | – | · | · | ·
Cc1nnc(SCC(=O)Nc2nccs2)n(N)c1=O | – | – | – | – | – | · | ·
CN1CCc2cc(O)c(O)cc2C(c2ccccc2)C1 (configuration not stated) | – | – | ? | – | – | ? | ?
CC1(c2ccc(Cl)cc2Cl)NC(=O)N(CC(=O)Nc2ccc3[nH]c(=O)[nH]c3c2)C1=O (configuration not stated) | · | · | ? | · | · | ? | ?
O=C1CCc2cc(S(=O)(=O)NCCC(=O)N3CCN(c4cccc(Cl)c4)CC3)ccc2N1 | – | – | 27µM | – | – | 17µM | ?
O=C(Cc1ccc(Cl)cc1)OCC(=O)c1ccc[nH]1 | · | · | – | · | · | · | ·
SMILES | CXXC DNA block | Menin-MLL TR inh | Tb PFK inh-1 | Menin MLL FP FL | GoLoco inh red | TbPFK ATP | Tb PFK inh-2
COc1ccc(NC(=O)C(=O)NNC(=O)c2cccs2)cc1 | – | – | ? | – | – | – | ?
CCOC(=O)C1=C([Si](C)(C)C)c2ccccc2N(S(=O)(=O)C(F)(F)F)C1C(=O)OCC (configuration not stated) | · | – | · | – | – | · | ·
O=C(O)c1cc(O)c2c(c1)[C@H]([C@H]1c3cc(C(=O)O)cc(O)c3C(=O)c3c(O[C@@H]4O[C@H](CO)[C@@H](O)[C@H](O)[C@H]4O)cccc31)c1cccc(OC3O[C@H](CO)[C@@H](O)[C@H](O)[C@H]3O)c1C2=O (some centres not stated) | · | · | ? | · | · | ? | 4.8µM
O=C(NC1CCCC1)C(c1ccccc1)N(Cc1ccccc1)C(=O)c1csnn1 (configuration not stated) | – | – | – | – | · | · | ·
Cc1cc(C)c(C)c(S(=O)(=O)N2CCC(C(=O)OCC(=O)N3c4ccccc4NC(=O)C3(C)C)CC2)c1C | – | · | ? | – | – | ? | ?
CCCCc1ccc(-n2nnnc2SCC(=O)Nc2cc(OC)c([N+](=O)[O-])cc2C)cc1 | – | – | ? | – | – | – | –
O=c1[nH]c2ccsc2c(=O)n1-c1ccc(F)c(Cl)c1 | – | – | ? | – | – | – | –
C=C(C)C(=O)Nc1cccc(C2=NOC3(C2)C[C@@H](C(N)=O)N(C(=O)CC(c2ccccc2)c2ccccc2)C3)c1 (some centres not stated) | – | · | 30.1µM | – | – | 1.51µM | ?
COc1ccc(OC)c(/C=C2\SC(N3CCCCC3)=NC2=O)c1 | – | – | – | – | · | · | ·
N#Cc1sc(NCc2ccccc2)nc1Cl | – | – | 19µM | – | – | 10.7µM | 26.9µM
CCC(C)NC(=O)c1ccc(CSc2nc3ccncc3n2Cc2ccc(F)cc2)cc1 (configuration not stated) | – | – | ? | – | – | · | ·
COCCNC(=O)/C(C#N)=C/c1ccc(O)cc1 | – | · | ? | – | – | – | ?
CC(C)[C@@H](CC(=O)N[C@@H]1CCCC[C@H]1C(=O)N[C@H](CC(=O)N[C@@H](CCC(=O)O)CC(=O)O)Cc1c[nH]c2ccccc12)NC(=O)C[C@H](CO)NC(=O)[C@@H]1CCCC[C@H]1N | · | – | · | – | – | · | ·
CCCOc1ccc(-c2nc(SCc3ccccc3)[nH]c(=O)c2C#N)cc1OC | – | ? | – | – | · | · | ·
C=CCSc1nc2sc3c(c2c(=O)n1CC)CCc1ccccc1-3 | – | – | 13µM | – | – | 6.7µM | 11µM
CCN(CC)S(=O)(=O)c1cccc2cccnc12 | – | – | – | – | – | · | ·
O=C(Cc1ccc(Cl)c(Cl)c1)OCC(=O)c1ccc[nH]1 | – | – | ? | – | – | 9.5µM | 19µM
Cc1ccc(C(=O)NCC(=O)OCC(=O)Nc2ccc3[nH]c(=O)[nH]c3c2)cc1 | · | · | ? | · | · | ? | ?
Oc1cc2c(cc1O)[C@@H](c1ccccc1)CNCC2 | – | – | 12µM | – | 12.6µM | 1.9µM | 4.78µM
O=C(COc1ccccc1[N+](=O)[O-])Nc1cccc(S(=O)(=O)NC2=NCCCCC2)c1 | · | · | ? | · | · | ? | ?
CC(=O)N(c1ccccc1C)C1CCCC1 | – | – | – | – | – | · | ·
C/C=C(/C)C(=O)Nc1cccc(C2=NOC3(C2)C[C@@H](C(N)=O)N(C(=O)CC(c2ccccc2)c2ccccc2)C3)c1 (some centres not stated) | – | · | – | – | – | · | ·
Cc1ccc(C(=O)NNC(=O)Cn2ccc(C(F)(F)F)n2)o1 | · | · | – | · | · | · | ·
CCOC(=O)c1c(-c2cccs2)csc1NC(=O)CC(C)C | – | · | – | – | – | · | ·
CCCCn1c(C)cc2c(c1=O)C1O[C@](c3ccsc3)(Cc3ccccc31)O2 | –[23 µM] | ? | –[11.5 µM] | –[11.7 µM] | · | · | ·
CCCCC1=CC2=C(c3ccco3)C(=O)C(C)(OC(=O)c3ccc(OC)cc3)C(=O)C2=CN1c1ccccc1 (configuration not stated) | – | –[11.7 µM] | – | ? | –[14.2 µM] | · | ·
Nc1ccccc1SSc1ccccc1N | – | ? | ? | ? | – | 8.49µM | 13.5µM
CS(=O)(=O)N1CC(C(=O)NN)Oc2ccc(Cl)cc21 (configuration not stated) | – | – | ? | – | – | · | ·
O=C(O)c1cccc(-n2sc3ccccc3c2=O)c1 | · | · | 6.01µM | · | · | 15.1µM | 16.9µM
O=C(COc1ccc(Cl)cc1Cl)Nc1ccc(S(=O)(=O)NC2=NCCCCC2)cc1 | – | – | 15.1µM | – | · | ? | 30.1µM
